An excerpt weighted towards active compounds, which were near 6.5% of everything screened.
HCMV antiviral – inhibitors of human cytomegalovirus; AID 1259415; actives 4.5% (n = 410,000); HFF cells, HCMV-luciferase reporter, 72 h; active compounds read low; activity change, negative = inhibition, % at 57.5 µM; in the data active = activity change below about -60%; inconclusive = no clear call, values can overlap the other calls; inactive = above about -39%
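Human foreskin fibroblasts infected with luciferase-reporter HCMV at MOI 1 PFU/cell, compounds at two doses. Luciferase measured 72 h post infection; normalized to buffer-only basal and Salinomycin (10uM) controls.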
MARV entry inh – blocks Marburg virus binding to or entry into cells. Marburg virus pseudotyped entry inhibition, cell reporter. Potency, µM (doses to about 37.8 µM), inactives show at the highest dose activity change, negative = inhibition, actives largely listed as inhibitors. actives 1.8% (n = 300,000). AID 540276; calls by dose curve; tested in HEK293 cells; note: potency is the fitted concentration of half-maximal effect
Lassa entry inh – Lassa virus entry inhibition; Potency, µM (series often up to 37.9 µM), for the others: top-dose activity change, negative = inhibition, usual class: inhibitors; AID 540256; actives 1.2% (n = 300,000); Lassa virus pseudotype entry inhibition, cell reporter; calls by dose curve; tested in HEK293 cells; note: potency is the fitted concentration of half-maximal effect; nearly all actives have a fitted effect of over 50% in size
VACV mCherry inh – inhibitors of vaccinia virus infection (mCherry reporter signal); Vaccinia virus mCherry reporter infection, fluorescence; actives 0.63% (n = 310,000); Potency, µM (titrated, usually from 36.5 µM), inactives show at the top dose activity change, negative = inhibition, most hits filed as inhibitors; calls by dose curve; tested in A549 cells; note: potency is the fitted concentration of half-maximal effect; nearly all actives have a fitted effect of over 35% in size
FMDV antiviral – foot and mouth disease virus antiviral activity; FMDV antiviral cell-based qHTS; Potency, µM (series often up to 57.9 µM), without a hit: top-dose activity change, negative = inhibition, hits mostly inhibitors; actives 1.2% (n = 410,000); calls by dose curve; tested in HEK293T cells; note: read-out not given here; potency is the fitted concentration of half-maximal effect; nearly all actives have a fitted effect of over 45% in size
Vaccinia Venus – inhibitors of vaccinia virus (Venus reporter); Vaccinia virus Venus reporter expression, fluorescence; Potency, µM (top dose mostly 36.5 µM), inactives show at the highest dose activity change, negative = inhibition, hits mostly inhibitors; actives 0.46% (n = 330,000); calls by dose curve; tested in A549 cells; note: potency is the fitted concentration of half-maximal effect; nearly all actives have a fitted effect of over 30% in size
* hit, by the source's call; i = inactive; ? = inconclusive; . = no result shown; + = active, no number; ! = not active in a repeat; [ ] = another dose, or the depositor's remark. % is set by controls: 0 for no effect and ±100 for the full control effect.

SMILES	HCMV antiviral	MARV entry inh	Lassa entry inh	VACV mCherry inh	FMDV antiviral	Vaccinia Venus
CCOC(=O)[C@]12Cc3ccccc3[C@H]1N(Cc1ccccc1)C(=O)c1cc(F)c(F)cc12	?	.	.	-14.6%	25.1µM*	-12.9%
CC(C)[C@H](NC(=O)c1ccccc1)C(=O)Nc1cccc(S(=O)(=O)N2CCOCC2)c1	+	2.0%	-20.1%	i	8.0%	-5.6%
O=C(NNC(=O)c1ccc(O)c(Cl)c1)c1cccc(S(=O)(=O)N2CCOCC2)c1	-2.7	10µM*	-19.7%	-12.2%	-0.5%	-2.2%
Cc1cc2oc(=O)c(CC(=O)NCCCO)c(C)c2c2occ(C(C)(C)C)c12	?	.	.	.	-0.4%	.
O=C(NCc1ccco1)/C(=C/c1cccc(C(F)(F)F)c1)c1nc2ccccc2[nH]1	-100.3*	?	?	-22.8%	0.0%	-11.0%
Nc1nc2ccc(NC(=O)c3ccco3)cc2s1	?	8.0%[46.1 µM]	20.2%	4.0%	25.3%	-2.4%
Cc1cccc(C)c1NC(=O)CSc1ncc2c(n1)-c1ccc(Cl)cc1N(Cc1ccccc1)S2(=O)=O	-98.7*	.	5.9%[46.1 µM]	-10.2%[7.34 µM]	-11.1%	-7.4%[7.34 µM]
CCOC(=O)[C@]12Cc3cc4c(cc3[C@H]1N(Cc1ccccc1)C(=O)c1ccccc12)OCO4	-18.5	.	.	11.2µM*!	-29.4%	?
Cc1ccc(SC2=C(Sc3ccc(C)cc3)C(=O)c3ccccc3C2=O)cc1	8.7	2.0%[46.1 µM]	11.3%[46.1 µM]	-6.0%	25.1µM*	6.4%
CC1=C(C(=O)Nc2ccccc2Cl)C(c2cccc(O)c2)n2ncnc2N1 (stereo unspecified)	4.3	.	-20.2%[46.1 µM]	-9.6%	-6.7%	-4.1%
CC(=O)OC[C@H]1O[C@H](C#Cc2ccccc2)C=C[C@H]1O	.	-3.2%[14.2 µM]	.	.	.	.
CCC1S/C(=N/N=C/c2ccco2)N(Cc2ccccc2C)C1=O (stereo unspecified)	-19.8	.	.	.	-6.8%	.
O=c1c2ccccc2nc(/C=C\c2ccccc2[N+](=O)[O-])n1-c1ccccc1O	0.0	?	7.94µM*	?	?	?
COc1ccc(NC(=O)c2cccc(S(=O)(=O)N3CCCCCC3)c2)cc1	-87.6*	-11.3%[46.1 µM]	-10.9%	i	-2.1%	-3.6%
CC(C)C[C@H]1CN([C@@H](CC(C)C)CN2CCCC2CN2C(=S)NC[C@@H]2Cc2ccc(O)cc2)C(=S)N1CC1CCCCC1 (stereo partly specified)	-107.4*	.	.	?	?	?
Fc1ccc(NC(=S)Nc2ccc(Cl)cc2)cc1	-78.4*	-11.0%[46.1 µM]	6.8%[46.1 µM]	-1.9%	19.0%	-16.4%
Nc1c(C(=O)NCc2ccc3c(c2)OCO3)c2nc3ccccc3nc2n1CCCN1CCOCC1	-19.5	?	?	?	.	?
COc1ccc(NS(=O)(=O)c2cccc(NC(=O)C34CCC(CC3)C4)c2)cc1	-64.5*	?	11.6µM*	i	8.5%	-18.1%
O=C(C(=C1N(Cc2ccc(Cl)nc2)CCN1Cc1ccc(Cl)nc1)[N+](=O)[O-])C(Cl)Cl	-4.4	.	.	.	-3.1%	.
Cc1ccccc1-n1c(/C=C/c2c(C)[nH]c3ccccc23)nc2ccccc2c1=O	?	.	?	?	?	-27.3%[7.34 µM]
CN(c1ccccc1)S(=O)(=O)c1ccc(NC(=O)c2ccc(-c3ccccc3)cc2)cc1	-95.9*	-19.8%	-8.3%[14.3 µM]	-25.1%	?	?
CCOC(=O)c1cccc(NC(=O)c2ncoc2-c2ccco2)c1	71.9	.	4.2%[46.1 µM]	-13.4%	0.0%	-7.1%
N#Cc1ccc(C(=O)NNC(=O)c2cccc(S(=O)(=O)N3CCOCC3)c2)cc1	0.0	22.6%	-1.2%	-21.3%	-12.8%	-15.1%
CCC(C)NCCC(=O)Nc1ccc(Cl)c(S(=O)(=O)Nc2ccc(Cl)cc2)c1 (stereo unspecified)	-1.8	11.2µM*	6.9%	-25.3%	19.2%	-22.6%
N#CC1=C(N)N2C(=C(C#N)C13CCN(Cc1ccccc1)CC3)Nc1ccccc12	-3.1	-21.4%	4.5%	.	-2.3%	.
SMILES	HCMV antiviral	MARV entry inh	Lassa entry inh	VACV mCherry inh	FMDV antiviral	Vaccinia Venus
COc1ccccc1CNc1nc(Nc2ccccc2OC)c2sccc2n1	.	.	.	6.5%	?	-9.7%
COc1ccc(C2=CC(c3ccc(F)cc3)n3ncc(C(=O)Nc4ccc(C)cc4)c3N2)cc1 (stereo unspecified)	-88.3*	.	?	?	0.0%	-25.0%
CC(C)(C)NCC(O)CON=C1c2ccccc2-c2ccccc21 (stereo unspecified)	-5.3	10µM*	.	?	?	?
COc1ccc(N(Cc2cccs2)C(=O)Nc2ccccc2)cc1	0.3	?	-13.5%[46.1 µM]	-3.8%	-15.5%	-4.2%
CC(=O)Nc1ccc(NC(=O)COC(=O)C2(c3ccc(Cl)cc3)CCCC2)cc1	?	13µM*	?	i	28.2µM*	-26.5%
O=C(Nc1cccc(S(=O)(=O)C(F)F)c1)c1ccc(S(=O)(=O)N2CCOCC2)cc1	6.6	?	-9.8%	5.2%	?	-13.7%
O=C(O)CCCn1c(O)c(C=C2N=c3ccccc3=N2)sc1=S	?	.	.	.	-29.1%	.
COc1ccc(S(=O)(=O)Nc2cc(S(=O)(=O)c3ccccc3)c(O)c(C)c2C)cc1	3.6	1.3%[46.1 µM]	5.8%[46.1 µM]	12.3%	3.0%	-4.0%
CC(C)C[C@H]1CN([C@@H](CC(C)C)CN2CCCC2CN2C(=S)NC[C@@H]2Cc2ccc(O)cc2)C(=S)N1CC1CCCCCC1 (stereo partly specified)	-69.7*	.	.	?	?	?
COCCN(C)C(=O)c1cnn(-c2ncc3c(n2)-c2ccccc2CC3)c1C	.	.	.	-2.7%	22.7%	-17.1%
Cc1ccc(C(=O)N2CCc3cc(CNC(=O)c4ccnn4C)ccc32)cc1	-70.2*	.	?	-16.2%	?	?
NC(=S)N/N=C/c1ccc2cccc(OCc3ccccc3)c2n1	-68.1*	?	?	?	-21.9%	?
COCCC(=O)NCC1Cc2cc(Cl)cc(-c3ccc4[nH]ccc4c3)c2O1 (stereo unspecified)	.	.	.	-9.0%	1.4%	-4.0%
CC(Oc1ccccc1)C(=O)Nc1cccc(-c2nc3ccccc3[nH]2)c1 (stereo unspecified)	28.5	?	-27.5%	.	-20.0%	-15.3%
CCCn1c(CCC(=O)Nc2cccc(C)c2C)nc2cccnc21	10.8	2.6%[46.1 µM]	1.4%[46.1 µM]	-6.5%	-9.2%	2.1%
O=C(OCc1cc(=O)n2nc(-c3cccs3)sc2n1)c1ccc(F)cc1	9.2	.	0.3%[46.1 µM]	-2.3%	-2.5%	-4.4%
COCCNC(=O)Cc1c(C)c2c(cc(C)c3c(C(C)(C)C)coc32)oc1=O	-61.2*	?	?	?	?	?
CCOC(=O)C1(Cc2ccc(Cl)cc2)CCN(C(=O)c2sc(C)nc2C)CC1	-76.4*	.	.	.	31.6µM*	.
CCOC(=O)C1(Cc2ccc(Cl)cc2)CCN(CCCn2cccn2)CC1	-61.8*	?	?	i	?	-17.4%

Assay outcomes as filed in PubChem.
